Screening results: PubChem BioAssay, National Center for Advancing Translational Sciences (NCATS)
In the library only some 2.1% were active in any assay of this set; here they are far more common.
Abeta rescue: qHTS for compounds that reverse cellular toxicity of Amyloid beta (A-beta) peptide in yeast: Primary Screen; yeast expressing A-beta42, growth rescue, OD600, 48 h; response scale: 0% DMSO, 100% iron-clioquinol control; Potency, µM (doses to about 46.1 µM), usual class: activators; 410,000 compounds, 0.063% hits; AID 1347071, 2019; note: nearly all actives have a fitted effect of over 55% in size
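Yeast growth medium received pinned compounds, then yeast cells expressing toxic A-beta were added; plates incubated at 30 C for 48 hr. Growth read as absorbance at 600 nm, normalized to DMSO and equimolar FeCl3 plus clioquinol controls.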
TDP43 rescue: qHTS of TDP-43 Inhibitors; TDP-43 expressing yeast growth rescue, BacTiter-Glo, 24 h; Potency, µM (top dose mostly 46.1 µM), usual class: activators; 410,000 compounds, 1.8% hits; AID 652104, 2013; note: nearly all actives have a fitted effect of over 50% in size
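Cell-based yeast growth screen: TDP-43 expression induced in galactose, inoculum OD600=0.02 after raffinose pregrowth to mid-log. Read-out BacTiter-Glo luminescence at 24 hr, 30 deg C; inhibition of toxicity seen as signal increase.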
aSyn yeast inh: qHTS of alpha-syn Inhibitors; Yeast expressing alpha-synuclein, growth rescue, BacTiter-Glo, 24 h; 370,000 compounds, 0.14% hits; Potency, µM (top dose mostly 46.1 µM), actives largely listed as activators; note: nearly all actives have a fitted effect of over 65% in size
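Readout is rescue of growth in alpha-synuclein-expressing yeast, so inhibitors of toxicity appear as activators. Growth after 24 hr at 30 deg C in galactose medium is quantified by luminescence.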
FUS suppressor: qHTS for Suppressors of FUS Proteinopathy: Primary screen using FUS-linked yeast assay; S. cerevisiae FUS-expressing, growth rescue, OD600, 24 h; AID 1347120, 2019; 390,000 compounds, 0.24% hits; Potency, µM (top dose mostly 76.6 µM), most hits filed as activators; note: nearly all actives have a fitted effect of over 55% in size
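S. cerevisiae expressing FUS from galactose induction served as the toxicity model. Growth after 24hr at 30C, read as absorbance at 600 nm, indicates suppression of toxicity; compounds dosed at several concentrations.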
Each line names hits and unclear results; the compound was inactive in the other large screens. Calls come from the whole dose curve; as a rule, active = well fitted curve in the direction sought with a large enough effect; inconclusive = small, poorly fitted or top-dose-only effect, or another doubt; inactive = no such curve, though single readings can be large; an effect the other way counts as inactive or inconclusive.

NNc1ccc(Cc2ccc(Cl)cc2Cl)nn1	none
Cc1ccc(-c2noc(CSc3nnc(C)n3-c3ccc(C)cc3)n2)cc1	FUS suppressor inconclusive (no result: aSyn yeast inh)
CC(C)CC(O)(CC(C)C)c1cn(C(=O)N(c2ccccc2)c2ccccc2)nn1	none (no result: Abeta rescue, TDP43 rescue, aSyn yeast inh)
O=C(Nc1ccon1)c1cc2c(s1)CCCCCC2	TDP43 rescue 13µM
CCOCCc1nn2c(=O)cc(COC(=O)c3ccccc3NC(=O)C3CCCCC3)nc2s1	TDP43 rescue inconclusive (no result: aSyn yeast inh)
Cc1cc(C)n(-c2nc(NC(C)(C)C)nc(NC(C)(C)C)n2)n1	Abeta rescue inconclusive
O=C(C1=C(O)C(=O)N(c2ncccn2)C1c1ccc(Cl)cc1)c1ccco1 (stereo unspecified)	FUS suppressor 32µM
CCOC(=O)c1sc2nc3c(cc2c1N)COC(C)(CC)C3 (stereo unspecified)	TDP43 rescue 11µM (no result: aSyn yeast inh)
CC(C)CCNC(=O)c1ccc2c(c1)N(Cc1ccccc1F)C(=O)c1ccccc1S2(=O)=O	none (no result: aSyn yeast inh)
O=C(O)c1cc2[nH]c3c(c2cc1Cl)CCCC3	aSyn yeast inh 20µM (no result: TDP43 rescue)
O=C(NNc1nc2cc3c(cc2s1)OCO3)c1cccc(F)c1	TDP43 rescue 5.6µM
Cc1cc(=O)[nH]c(SCC(=O)Nc2ccc(Cl)cc2)n1	none (no result: Abeta rescue, TDP43 rescue, aSyn yeast inh)
COc1cc(NC(=O)c2cnc(N)s2)cc(C(=O)Nc2cccc(C(F)(F)F)c2)c1	TDP43 rescue inconclusive, FUS suppressor inconclusive
CC(=O)N1N=C(c2ccccc2)CC1c1cn(C)c2ccccc12 (stereo unspecified)	TDP43 rescue 20µM (no result: FUS suppressor)
COc1ccc(NCc2ccc([N+](=O)[O-])s2)cc1	TDP43 rescue inconclusive
CC(=O)Nc1ncc(Cc2cccc(Cl)c2)s1	none
CCNC(=O)c1ccc(CSc2nc3ccccc3s2)cc1	TDP43 rescue 14µM
CCOC(=O)CSc1nc2sc(C)c(C)c2c(=O)n1N	none (no result: FUS suppressor)
O=C(c1cc(=O)c2ccccc2o1)N1CCN(c2cccc(Cl)c2)CC1	TDP43 rescue inconclusive
O=C(CSCc1cnn(-c2ccccc2)c1-n1cccc1)NCc1cccnc1	none (no result: TDP43 rescue)
CCC(C)Cn1c(/C=C/c2ccccc2)nc2ccccc21 (stereo unspecified)	TDP43 rescue 14µM (no result: aSyn yeast inh)
O=C(Nc1cccs1)Nc1ccccc1Cl	none
CCCCC[C@H](O)/C=C/C1C(=O)C=C[C@H]1C/C=C\CCCC(=O)OC (stereo partly specified)	TDP43 rescue 28µM
CCOc1ccc(C2C(C(=O)c3ccc(C)o3)=C(O)C(=O)N2Cc2cccnc2)cc1 (stereo unspecified)	FUS suppressor inconclusive
COc1cccc(NC(=O)CSc2nc3ccc(NC(=O)c4ccco4)cc3s2)c1	none (no result: aSyn yeast inh)
COc1ccc(Cl)cc1NC(=O)c1c(NCc2cccnc2)sc2c1CCC(C)C2 (stereo unspecified)	TDP43 rescue 22µM (no result: aSyn yeast inh)
O=C(C[n+]1ccccc1Cl)c1ccccc1	none (no result: Abeta rescue, TDP43 rescue, FUS suppressor)
Cc1ccnc(NC(=S)NC(=O)c2cccs2)c1	TDP43 rescue 16µM (no result: FUS suppressor)
Cc1c(C(=O)NCc2ccc(Cl)cc2)sc2nc3n(c(=O)c12)CCCC3	TDP43 rescue inconclusive (no result: aSyn yeast inh)
O=C1CC(c2ccc3c(c2)OCO3)c2cc3c(cc2N1)OCO3 (stereo unspecified)	none
CCC(C)N=Cc1c(NCc2ccco2)nc2c(C)cccn2c1=O (stereo unspecified)	TDP43 rescue 18µM
c1ccc(CSc2nnc(-c3cccnc3)o2)cc1	TDP43 rescue 14.1µM
COc1ccc(/C=N/NC(=S)SC)cc1OC	Abeta rescue inconclusive, TDP43 rescue 35µM
O=C(Nc1ccccc1)c1cc(C2CCCCN2C(=O)OCc2ccccc2)on1 (stereo unspecified)	none
COc1cc(C)ccc1C(=O)N1CCC(Oc2cccnc2)CC1	none (no result: Abeta rescue, TDP43 rescue, aSyn yeast inh)
COC(=O)C1CN(CC(C)C)CCS(=O)(=O)N1Cc1ccc(Cl)cc1 (stereo unspecified)	none (no result: Abeta rescue, TDP43 rescue, aSyn yeast inh)
O=C(OCc1cn(Cc2cccc(F)c2F)nn1)N1CCOCC1	none (no result: Abeta rescue, TDP43 rescue, aSyn yeast inh)
CCC1CN(C(=O)N2CCC(C(=O)NCCc3ccc(OC)cc3OC)CC2)c2cc(C)ccc2O1 (stereo unspecified)	FUS suppressor inconclusive (no result: aSyn yeast inh)
CC(=O)NNC(=S)NC(=O)C(c1ccccc1)c1ccccc1	Abeta rescue inconclusive, TDP43 rescue 25µM
Cc1cccc(C)c1-n1c(C)cc(/C=N/NC(N)=S)c1C	Abeta rescue inconclusive, TDP43 rescue 11µM, FUS suppressor inconclusive
O=C(CC1S/C(=N\S(=O)(=O)c2ccccc2)N(c2ccccc2)C1=O)Nc1ccc(F)cc1 (stereo unspecified)	FUS suppressor 17.8µM
CCc1ccc(NC(=O)c2ccc(F)c(S(=O)(=O)NCCc3ccc(OC)c(OC)c3)c2)cc1	FUS suppressor inconclusive (no result: aSyn yeast inh)
COc1ccccc1CNc1cc(-c2ccccc2)ccc1OC	TDP43 rescue 13µM (no result: FUS suppressor)
CC(C)c1cccc(-c2csc(C(O)c3ccc(F)c(F)c3)n2)c1 (stereo unspecified)	none
COc1ccc(-c2cc3nc(C)cc(N4CCN(C(=O)c5ccoc5)CC4)n3n2)cc1	TDP43 rescue inconclusive
Cc1cnc2ccccc2c1/C=C/c1ccc(N)cc1	none (no result: Abeta rescue, TDP43 rescue, FUS suppressor)
COc1cccc2[nH]c(C(=O)NCC3CCCO3)cc12 (stereo unspecified)	none
COc1ccccc1NC(=O)OCCN1CCCC12CCC(c1ccccc1)CC2 (stereo unspecified)	none (no result: Abeta rescue, TDP43 rescue, aSyn yeast inh)
Clc1ccc(OCc2nnnn2-c2ccccc2)cc1	TDP43 rescue 12.6µM (no result: FUS suppressor)
c1ccc(CSC2=NNC(c3ccccn3)S2)cc1 (stereo unspecified)	aSyn yeast inh 5.62µM
Cc1cccc(NC(=S)NNc2cccc(Cl)c2)c1	Abeta rescue 13µM
COc1ccccc1N1CCN(C(=O)c2oc3ccccc3c2N)CC1	TDP43 rescue 13µM (no result: aSyn yeast inh)
O=C1c2cc3c(cc2CCC1c1ccc2c(c1)OCO2)OCO3 (stereo unspecified)	TDP43 rescue 16µM
Cc1ccc(SCC(=O)NC(=O)c2ccccc2Br)c(C)c1	TDP43 rescue 12.6µM (no result: FUS suppressor)
Cc1cc(N(C)C)ccc1/C=C/c1ccnc2ccccc12	none (no result: Abeta rescue, TDP43 rescue, FUS suppressor)
Cc1cccc(NNC(N)=S)c1	none
O=C(Nc1cccs1)Nc1ccc(Br)cc1F	TDP43 rescue 14µM
N#C/C(=C\c1c(Cl)cccc1Cl)c1nc2ccccc2[nH]1	TDP43 rescue 11µM
